Source: the supplement of paper PMC7411054
Counter-ions that a name gives are not always drawn.

Legend:
Details in all cases: treatment time: 24 h
A549-ACTB-RAB5A [1] = test: phenotypically active (imaging signature differs from DMSO and reproducible) at any of 0.3-9 uM (binary (1 = active, 0 = inactive)); higher = active
In short: (§1)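 Two criteria together defined phenotypic activity: deviation and reproducibility. Deviation meant ≥3 of 4 wells beyond the 95th percentile of Euclidean distances in solvent control wells, and reproducibility meant a median replicate Pearson correlation above the 95th percentile of non-replicates. Wells had been treated for 24 h at 0.3, 1, 3 or 9 µM in fifteen gene-edited A549, HepG2 and WPMY1 reporter lines before live imaging.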

A549-CANX-COX4 = test: as above
In short: as §1

A549-GM130-SQSTM1 [2] = test: as above
In short: as §1

A549-TP53BP1-CLTA [3] = test: as above
In short: as §1

A549-TUBA1B-RELA = test: as above
In short: as §1

HepG2-ACTB-RAB5A [4] = test: as above
In short: as §1

HepG2-CANX-COX4 = test: as above
In short: as §1

HepG2-GM130-SQSTM1 = test: as above
In short: as §1

HepG2-TP53BP1-CLTA = test: as above
In short: as §1

HepG2-TUBA1B-RELA = test: as above
In short: as §1

WPMY1-ACTB-RAB5A = test: as above
In short: as §1

WPMY1-CANX-COX4 = test: as above
In short: as §1

WPMY1-GM130-SQSTM1 [5] = test: as above
In short: as §1

WPMY1-TP53BP1-CLTA = test: as above
In short: as §1

WPMY1-TUBA1B-RELA = test: as above
In short: as §1

A549-ACTB-RAB5A [6] = test: lowest phenotypically active concentration; higher = less potent
In short: as §1

A549-GM130-SQSTM1 [7] = test: as above
In short: as §1

A549-TP53BP1-CLTA [8] = test: as above
In short: as §1

HepG2-ACTB-RAB5A [9] = test: as above
In short: as §1

WPMY1-GM130-SQSTM1 [10] = test: as above
In short: as §1

Row | SMILES | phenotypically active (A549-ACTB-RAB5A [1]) | phenotypically active (A549-CANX-COX4) | phenotypically active (A549-GM130-SQSTM1 [2]) | phenotypically active (A549-TP53BP1-CLTA [3]) | phenotypically active (A549-TUBA1B-RELA) | phenotypically active (HepG2-ACTB-RAB5A [4]) | phenotypically active (HepG2-CANX-COX4) | phenotypically active (HepG2-GM130-SQSTM1) | phenotypically active (HepG2-TP53BP1-CLTA) | phenotypically active (HepG2-TUBA1B-RELA) | phenotypically active (WPMY1-ACTB-RAB5A) | phenotypically active (WPMY1-CANX-COX4) | phenotypically active (WPMY1-GM130-SQSTM1 [5]) | phenotypically active (WPMY1-TP53BP1-CLTA) | phenotypically active (WPMY1-TUBA1B-RELA) | lowest phenotypically active concentration (A549-ACTB-RAB5A [6]) | lowest phenotypically active concentration (A549-GM130-SQSTM1 [7]) | lowest phenotypically active concentration (A549-TP53BP1-CLTA [8]) | lowest phenotypically active concentration (HepG2-ACTB-RAB5A [9]) | lowest phenotypically active concentration (WPMY1-GM130-SQSTM1 [10])
1 | CCOC(=O)C1(c2ccccc2)CCN(C)CC1 [meperidine] | 0 (inactive) | 0 (inactive) | 0 (inactive) | 0 (inactive) | 0 (inactive) | 0 (inactive) | 0 (inactive) | 0 (inactive) | 0 (inactive) | 0 (inactive) | 0 (inactive) | 0 (inactive) | 0 (inactive) | 0 (inactive) | 0 (inactive) |  |  |  |  | 
2 | C[C@]12CC[C@H](O)C[C@H]1CC[C@@H]1[C@@H]2C[C@@H](O)[C@]2(C)[C@@H](C3=CC(=O)OC3)CC[C@]12O [Digoxigenin] | 1 (active) | 1 (active) | 1 (active) | 1 (active) | 1 (active) | 1 (active) | 1 (active) | 1 (active) | 1 (active) | 1 (active) | 1 (active) | 1 (active) | 1 (active) | 1 (active) | 1 (active) | ≤ 0.3 µM | ≤ 0.3 µM | ≤ 0.3 µM | 1 µM | 3 µM
3 | OCC[N+]12CN3CN(CN(C3)C1)C2 | 0 (inactive) | 0 (inactive) | 0 (inactive) | 0 (inactive) | 0 (inactive) | 0 (inactive) | 0 (inactive) | 0 (inactive) | 0 (inactive) | 0 (inactive) | 0 (inactive) | 0 (inactive) | 0 (inactive) | 0 (inactive) | 0 (inactive) |  |  |  |  | 
4 | C/C=C1/C[N+]2(C)CC[C@]34C(=C(C=O)[C@H]1C[C@@H]32)Nc1ccccc14 (stereo partly drawn) [Fluorocurarine chloride] | 0 (inactive) | 0 (inactive) | 0 (inactive) | 0 (inactive) | 0 (inactive) | 0 (inactive) | 0 (inactive) | 0 (inactive) | 0 (inactive) | 0 (inactive) | 0 (inactive) | 0 (inactive) | 0 (inactive) | 0 (inactive) | 0 (inactive) |  |  |  |  | 
5 | Cc1sc2c(c1C)C(c1ccc(Cl)cc1)=N[C@@H](CC(=O)OC(C)(C)C)c1nnc(C)n1-2 | 1 (active) | 1 (active) | 1 (active) | 1 (active) | 1 (active) | 1 (active) | 1 (active) | 1 (active) | 1 (active) | 1 (active) | 1 (active) | 1 (active) | 1 (active) | 1 (active) | 1 (active) | ≤ 0.3 µM | ≤ 0.3 µM | ≤ 0.3 µM | ≤ 0.3 µM | ≤ 0.3 µM
6 | C=C1[C@@H](O)C2C=CC[C@H](C)C(=O)[C@](C)(O)C=C[C@@H](OC(C)=O)[C@]23C(=O)N[C@H](Cc2ccccc2)[C@@H]3[C@@H]1C (stereo partly drawn) [Cytochalasin D] | 1 (active) | 1 (active) | 1 (active) | 1 (active) | 1 (active) | 1 (active) | 1 (active) | 1 (active) | 1 (active) | 1 (active) | 1 (active) | 1 (active) | 1 (active) | 1 (active) | 1 (active) | ≤ 0.3 µM | ≤ 0.3 µM | ≤ 0.3 µM | ≤ 0.3 µM | ≤ 0.3 µM
7 | CC[C@@H](CO)NC(=O)[C@@H]1C=C2c3cccc4c3c(cn4C)C[C@H]2N(C)C1 [methysergide] | 0 (inactive) | 0 (inactive) | 1 (active) | 0 (inactive) | 0 (inactive) | 0 (inactive) | 0 (inactive) | 0 (inactive) | 0 (inactive) | 0 (inactive) | 0 (inactive) | 0 (inactive) | 0 (inactive) | 0 (inactive) | 0 (inactive) |  | 9 µM |  |  | 
8 | CC(C)[C@@]1(NC(=O)[C@@H]2C[C@@H]3c4cccc5[nH]cc(c45)C[C@H]3N(C)C2)O[C@@]2(O)[C@@H]3CCCN3C(=O)[C@H](Cc3ccccc3)N2C1=O [Dihydroergocristine mesylate] | 1 (active) | 1 (active) | 1 (active) | 1 (active) | 1 (active) | 1 (active) | 1 (active) | 1 (active) | 1 (active) | 1 (active) | 1 (active) | 1 (active) | 1 (active) | 1 (active) | 1 (active) | 9 µM | 9 µM | 9 µM | 3 µM | 9 µM
9 | CC(C)(O)[C@H]1O[C@H]2CC[C@@]3(C)[C@@](O)(CC[C@H]4Cc5c([nH]c6ccccc56)[C@@]43C)C2=CC1=O [paxilline] | 1 (active) | 0 (inactive) | 0 (inactive) | 0 (inactive) | 0 (inactive) | 1 (active) | 0 (inactive) | 0 (inactive) | 1 (active) | 0 (inactive) | 0 (inactive) | 0 (inactive) | 1 (active) | 1 (active) | 0 (inactive) | 9 µM |  |  | 9 µM | 9 µM
10 | CC(C)(C)c1cc(C=C(C#N)C#N)cc(Br)c1O | 0 (inactive) | 0 (inactive) | 1 (active) | 0 (inactive) | 0 (inactive) | 0 (inactive) | 0 (inactive) | 0 (inactive) | 0 (inactive) | 0 (inactive) | 0 (inactive) | 0 (inactive) | 0 (inactive) | 0 (inactive) | 0 (inactive) |  | 9 µM |  |  | 
11 | CC(C)(N)Cc1ccccc1 [phentermine] | 0 (inactive) | 1 (active) | 0 (inactive) | 1 (active) | 0 (inactive) | 1 (active) | 0 (inactive) | 0 (inactive) | 0 (inactive) | 0 (inactive) | 0 (inactive) | 0 (inactive) | 1 (active) | 0 (inactive) | 0 (inactive) |  |  | 3 µM | 9 µM | 9 µM
12 | C[C@@]1(CO)[C@H](O)CC[C@@]2(C)[C@H]1CC[C@H]1C[C@@H]3C[C@@]12CC[C@]3(O)CO [Aphidicolin] | 1 (active) | 1 (active) | 1 (active) | 1 (active) | 1 (active) | 1 (active) | 1 (active) | 1 (active) | 1 (active) | 1 (active) | 1 (active) | 1 (active) | 1 (active) | 1 (active) | 1 (active) | ≤ 0.3 µM | ≤ 0.3 µM | ≤ 0.3 µM | ≤ 0.3 µM | ≤ 0.3 µM
13 | O=C(Nc1ccncc1)C(=O)c1cn(Cc2ccc(Cl)cc2)c2ccccc12 [Indibulin] | 1 (active) | 0 (inactive) | 1 (active) | 1 (active) | 1 (active) | 1 (active) | 1 (active) | 1 (active) | 1 (active) | 1 (active) | 1 (active) | 1 (active) | 1 (active) | 1 (active) | 1 (active) | ≤ 0.3 µM | ≤ 0.3 µM | 3 µM | 1 µM | ≤ 0.3 µM
14 | C[C@@]12C(=O)OC(=O)[C@]1(C)[C@H]1CC[C@@H]2O1 [Cantharidin] | 1 (active) | 1 (active) | 1 (active) | 1 (active) | 0 (inactive) | 1 (active) | 1 (active) | 1 (active) | 1 (active) | 1 (active) | 1 (active) | 1 (active) | 1 (active) | 1 (active) | 1 (active) | 3 µM | 3 µM | 3 µM | 3 µM | 3 µM
15 | C[C@@H]1CC[C@H]2[C@@H](C)C(=O)O[C@@H]3O[C@@]4(C)CC[C@@H]1[C@]32OO4 [Artemisinin] | 1 (active) | 0 (inactive) | 1 (active) | 1 (active) | 1 (active) | 1 (active) | 0 (inactive) | 1 (active) | 1 (active) | 1 (active) | 1 (active) | 1 (active) | 1 (active) | 1 (active) | 1 (active) | 3 µM | 3 µM | 3 µM | 3 µM | ≤ 0.3 µM
